Screens (PubChem BioAssay)
A selection: hits, their analogues and other compounds. The true share with any hit is near 27%.
CYP2C19 inh – human CYP2C19 inhibition. P33261. CYP2C19 Supersomes, luciferin-H EGE luminescence, 30 min. inhibition, % at 5 µM. 96,000 compounds, 21% hits;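 active = CYP2C19 inhibition above a set limit at 5 µM in the primary screen, cut at about 50% in these data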;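 also: plate controls were negative control wells for no effect and 2.5 mM tranylcypromine positive control for full effect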
CYP2C19 activ – cytochrome P450 2C19 (human) activation; AID 1025; P33261; recombinant CYP2C19, luciferin-H EGE luminescence; stronger effect = higher value; 0 = fully inhibited enzyme, 1 = untreated enzyme; activation factor at 5 µM; 96,000 tested, under 10 active;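 active = activation factor of at least 2 at 5 µM in the primary screen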;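 also: 0 = wells with 2.5 mM tranylcypromine and 1 = vehicle-only wells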
CYP2C9 activ – increases human cytochrome P450 2C9 activity; P11712; recombinant CYP2C9, luciferin-H conversion, luminescence; stronger effect = higher value; factor 1 = untreated enzyme, 0 = blocked; activation factor at 5 µM; 96,000 compounds, 1.4% hits;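 active = activation factor of 2 or more for CYP2C9 at a 5 µM dose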;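 also: 0 = sulfaphenazole-blocked wells and 1 = vehicle-only wells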
CYP2C9 inhib – blocks human cytochrome P450 2C9; P11712; 96,000 compounds, 20% hits; CYP2C9 Supersomes, luciferin-H conversion, luminescence; AID 777; inhibition, % at 5 µM;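 active = blocking of liver enzyme CYP2C9 beyond about 50% at 5 µM, limit read from the data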
Cav32 inh – human Cav3.2 channel inhibition, primary screen. 100,000 compounds, 4% hits. B-score at 10 µM. Cav3.2-expressing cells, Fluo-4 calcium fluorescence FDSS; stronger effect = lower value;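 active = single-dose well whose peak fluorescence ratio is a statistical outlier from its plate by either plate-standardised score or position-corrected B-score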
Target sequence (O95180 whole entry, looked up): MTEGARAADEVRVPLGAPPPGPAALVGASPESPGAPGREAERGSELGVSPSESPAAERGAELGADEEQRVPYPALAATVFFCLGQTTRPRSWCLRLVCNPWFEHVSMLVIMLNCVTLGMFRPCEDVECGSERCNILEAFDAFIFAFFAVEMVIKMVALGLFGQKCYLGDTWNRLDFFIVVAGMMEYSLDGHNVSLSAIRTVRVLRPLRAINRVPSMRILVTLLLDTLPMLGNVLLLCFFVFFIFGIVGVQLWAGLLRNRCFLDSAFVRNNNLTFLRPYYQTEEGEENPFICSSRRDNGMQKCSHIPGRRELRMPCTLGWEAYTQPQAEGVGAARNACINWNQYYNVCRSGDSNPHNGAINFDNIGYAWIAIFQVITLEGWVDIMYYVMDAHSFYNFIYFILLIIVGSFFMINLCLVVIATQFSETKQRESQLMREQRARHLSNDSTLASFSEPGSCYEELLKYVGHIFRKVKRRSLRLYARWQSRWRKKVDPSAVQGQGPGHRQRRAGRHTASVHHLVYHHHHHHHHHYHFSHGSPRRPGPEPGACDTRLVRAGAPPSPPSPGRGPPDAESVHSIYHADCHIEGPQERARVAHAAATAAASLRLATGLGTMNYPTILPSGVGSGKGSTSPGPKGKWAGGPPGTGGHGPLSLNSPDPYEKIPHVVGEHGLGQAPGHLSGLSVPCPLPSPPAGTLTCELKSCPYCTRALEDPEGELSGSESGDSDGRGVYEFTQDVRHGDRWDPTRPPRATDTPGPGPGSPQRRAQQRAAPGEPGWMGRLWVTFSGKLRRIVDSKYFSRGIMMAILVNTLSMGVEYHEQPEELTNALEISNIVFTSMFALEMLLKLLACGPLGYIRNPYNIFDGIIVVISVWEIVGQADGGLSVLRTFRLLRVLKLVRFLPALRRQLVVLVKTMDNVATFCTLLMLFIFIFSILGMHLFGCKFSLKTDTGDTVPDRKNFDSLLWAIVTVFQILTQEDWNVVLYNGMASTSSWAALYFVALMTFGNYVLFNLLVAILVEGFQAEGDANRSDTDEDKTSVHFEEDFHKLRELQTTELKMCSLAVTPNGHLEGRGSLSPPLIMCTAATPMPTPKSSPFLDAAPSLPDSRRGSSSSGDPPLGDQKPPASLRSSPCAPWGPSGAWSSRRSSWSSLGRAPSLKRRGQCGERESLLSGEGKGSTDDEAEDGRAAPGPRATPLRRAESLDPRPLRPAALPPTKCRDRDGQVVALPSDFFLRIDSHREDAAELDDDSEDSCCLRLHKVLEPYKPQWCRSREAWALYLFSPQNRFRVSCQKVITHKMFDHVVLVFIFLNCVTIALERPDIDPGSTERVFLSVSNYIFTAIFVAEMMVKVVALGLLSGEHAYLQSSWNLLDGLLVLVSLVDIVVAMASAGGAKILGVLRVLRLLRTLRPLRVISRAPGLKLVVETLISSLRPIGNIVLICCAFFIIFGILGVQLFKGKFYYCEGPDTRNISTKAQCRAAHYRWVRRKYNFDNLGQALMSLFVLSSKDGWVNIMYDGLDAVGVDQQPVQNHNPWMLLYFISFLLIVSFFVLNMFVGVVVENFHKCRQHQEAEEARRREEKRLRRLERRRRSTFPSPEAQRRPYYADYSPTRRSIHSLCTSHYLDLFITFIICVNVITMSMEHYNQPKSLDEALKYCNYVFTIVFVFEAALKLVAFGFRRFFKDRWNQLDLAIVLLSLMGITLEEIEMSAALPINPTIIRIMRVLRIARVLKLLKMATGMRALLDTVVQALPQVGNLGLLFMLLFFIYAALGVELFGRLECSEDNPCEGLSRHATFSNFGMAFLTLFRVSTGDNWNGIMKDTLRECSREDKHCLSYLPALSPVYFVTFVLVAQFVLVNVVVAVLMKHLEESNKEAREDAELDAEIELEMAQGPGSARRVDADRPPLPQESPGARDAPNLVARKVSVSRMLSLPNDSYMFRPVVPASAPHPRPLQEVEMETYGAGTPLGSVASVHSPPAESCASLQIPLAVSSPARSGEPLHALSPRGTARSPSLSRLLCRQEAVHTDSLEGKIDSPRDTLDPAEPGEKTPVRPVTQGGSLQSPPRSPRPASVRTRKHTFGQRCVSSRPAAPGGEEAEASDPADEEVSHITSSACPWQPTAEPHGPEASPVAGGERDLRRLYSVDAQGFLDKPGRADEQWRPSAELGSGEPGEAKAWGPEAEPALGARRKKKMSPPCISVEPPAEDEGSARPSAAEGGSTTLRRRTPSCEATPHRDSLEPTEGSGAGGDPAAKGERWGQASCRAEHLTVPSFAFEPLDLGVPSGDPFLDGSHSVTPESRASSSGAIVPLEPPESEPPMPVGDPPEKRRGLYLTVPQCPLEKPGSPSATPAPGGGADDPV
* = called active by the depositor; . = not tested or not shown.

SMILES	CYP2C19 inh	CYP2C19 activ	CYP2C9 activ	CYP2C9 inhib	Cav32 inh
CCOc1ccc(C(=O)Nc2c3c(nn2C(C)(C)C)CSC3)cc1OCC	12	0.9	0.8	18	-3.3*
c1ccc(-c2noc(-c3ccc4c(c3)OCO4)n2)nc1	79*	0.2	0.1	92*	0.15
CCCCCCCCOC(=O)C(NC(=O)CCC(=O)Nc1ccc(S(N)(=O)=O)cc1)C(O)c1ccccc1 (stereo unspecified)	54*	0.5	0.4	62*	0.07
COc1ccc(-c2nc(CS(=O)CC(=O)NCc3ccco3)c(C)o2)cc1 (stereo unspecified)	29	0.7	0.7	33	-0.044
O=C(NCc1ccco1)c1cc2ccc(O)cc2oc1=O	97*	0	0.1	93*	.
CC(C)[C@H](NC(=O)[C@@H]1CSCN1C(=O)OC(C)(C)C)C(=O)NCC1CCC(C(=O)O)CC1 (stereo partly specified)	-6	1.1	1.2	-18	-0.013
Cn1nnnc1SCC(=O)NC1CCCCC1	12	0.9	1	-4	-0.6
O=C(COc1ncnc2ccccc12)N1CCN(S(=O)(=O)c2ccc(Cl)cc2)CC1	10	0.9	0.7	33	0.64
CCn1c(N)c(C(=O)NCc2ccc3c(c2)OCO3)sc1=S	51*	0.5	0.4	63*	1.6
CCCC1(C(=O)OCC)NC(c2ccc(N(C)C)cc2)C2C(=O)N(c3ccc(OCC)cc3)C(=O)C21 (stereo unspecified)	74*	0.3	0.5	50	-0.029
COc1ccccc1OCc1ccc(C(=O)N2N=C(C(F)F)CC2(O)C(F)F)o1 (stereo unspecified)	34	0.7	0.3	73*	.
O=C(NCCN1CCCCCC1)C1CCC(CNS(=O)(=O)c2cccc3cccnc23)CC1 (stereo unspecified)	45	0.6	1	2	0.19
CC(=O)NC1CC2CCCC(C1)N2S(=O)(=O)c1ccccc1 (stereo unspecified)	50*	0.5	1.4	-43	0.65
N#CC1=C(N)Oc2n[nH]c(-c3ccccc3)c2C1c1cccc(OC(=O)N2CCOCC2)c1 (stereo unspecified)	19	0.8	0.4	57*	0.41
O=C(OCCN1C(=O)c2ccccc2C1=O)c1cnccn1	9	0.9	0.9	9	0.2
Cn1c(=O)c2c(nc(SCC(=O)NC34CC5CC(CC(C5)C3)C4)n2C)n(C)c1=O	20	0.8	1	-1	0.33
N#CC1=C(S)N=C(N)C(c2nc(-c3ccccc3)cs2)C12CCCCC2 (stereo unspecified)	60*	0.4	0.3	67*	.
COc1ccc(CNC(=O)CN(Cc2ccc(C)cc2)S(=O)(=O)c2ccc(Cl)cc2)cc1	32	0.7	0.7	26	-0.079
COc1ccc2c(=O)c3c(=O)n(Cc4ccco4)c(C(C)C)nc3oc2c1	.	.	.	.	0.82
O=S(=O)(c1ccccc1)N(C1=NCCS1)S(=O)(=O)c1ccccc1	20	0.8	1.2	-17	-0.022
COCC(C)n1c(C)cc(C(=O)COC(=O)c2ccc3ncsc3c2)c1C (stereo unspecified)	78*	0.2	1.8	-79	-1.1
COc1ccccc1-c1nc(C#N)c(N2CCc3ccccc3C2)o1	84*	0.2	0.3	75*	-2.3
CCN1CC=C2C(C#N)=C(N)C(C#N)(C#N)C(c3cc(Cl)ccc3Cl)C2C1 (stereo unspecified)	34	0.7	0.4	59*	.
O=C(c1ccc2c(c1)OCO2)N1CCC2(CC1)Oc1ccc(Cl)cc1C(=O)C21CC(c2cccnc2)=NO1 (stereo unspecified)	.	.	.	.	0.076
O=C(Nc1ccccc1)c1ccc(N2CCN(c3ccccn3)CC2)c(S(=O)(=O)N2CCOCC2)c1	92*	0.1	0.1	91*	-1.6
SMILES	CYP2C19 inh	CYP2C19 activ	CYP2C9 activ	CYP2C9 inhib	Cav32 inh
COc1ccccc1C(=O)Nc1sc2c(c1C(=O)NCc1ccco1)CCCC2	18	0.8	0.2	84*	0.29
Cc1ccc(CSCC(=O)N/N=C/c2sccc2C)cc1	83*	0.2	0.6	40	-4.9*
c1ccc2c(c1)nc1n2C2(N3CCOCC3)CCCC2C1N1CCOCC1 (stereo unspecified)	13	0.9	0	99*	.
c1ccc(OCc2nn3c(-c4cccnc4)nnc3s2)cc1	32	0.7	0.8	16	1.1
Cc1occc1-c1nnc(SCC(=O)NCc2cccs2)n1-c1ccc(F)cc1	43	0.6	0.4	63*	1.3
Cc1ccc2c(c1)N(CCC(=O)NCc1ccccn1)C(=O)CO2	55*	0.4	1.1	-14	1.2
O=C(Nc1ccc2c(c1)OCO2)C1CCN(S(=O)(=O)c2cccc3cccnc23)CC1	32	0.7	2.8*	-179	-0.7
CC(=O)Nc1ccc(C(=O)CSc2nnc(Cn3nnc4ccccc43)n2C)cc1	26	0.7	0.7	33	0.01
Cn1cnnc1SCC(=O)NC(=O)NC1CCCC1	27	0.7	0.9	9	0.36
CNC(=O)c1ccsc1NC(=O)c1ccccc1	.	.	.	.	0.8
O=C(CSc1nc2ccccc2o1)N1CCCC1	32	0.7	1	3	0.56
COc1ccccc1NC(=O)CSc1nnc(CC(=O)Nc2cccc(C(F)(F)F)c2)n1C	51*	0.5	1.5	-49	-0.16
Nc1ccccc1C(=O)N(Cc1ccccc1)Cc1ccccc1	.	.	.	.	-5.8*
CCOC(=O)c1nnn(-c2nonc2N)c1CSc1ccccn1	20	0.8	0.4	56*	-0.12
COc1ccc(OC)c(/C=N/c2oc(-c3ccco3)c(-c3ccco3)c2C#N)c1	-13	1.1	0.6	36	-0.74
O=C(CC(=O)NC1CCCCC1)N/N=C/c1cccc2ccccc12	6	0.9	1	-2	-0.061
COc1ccc(CN2CC[C@H]3C=CC[C@@H](C(=O)NCCc4ccccc4)[C@H]3C2=O)cc1OC	.	.	.	.	0.18
CC(=O)Nc1nc(CC(=O)c2ccccc2)cs1	65*	0.3	1.1	-11	0.47
Cc1ccc(C)c(NC(=S)N2CCC(c3nc4ccccc4s3)CC2)c1	37	0.6	0.5	48	-2.9
CCCc1nc(SCC(N)=O)[nH]c(=O)c1CC	0	1	1.1	-5	0.82
COC(=O)c1ccc(-c2nc3ccccc3o2)cc1	30	0.7	0.8	16	.
CCOC(=O)c1sc(C)c(C(=O)NCC(C)(C)CN(C)C)c1N	-3	1	1	-3	2.8
CC(C)(C)n1ncc2c(=O)n(CC(=O)N3CCN(c4ccccc4)CC3)cnc21	-1	1	1	1	-0.41
O=C(Nc1ccccc1)N1CCn2c1nc1ccccc12	18	0.8	0.3	66*	0.85
CCCn1c(CNC(=O)c2ccccc2)nc2ccccc21	61*	0.4	1	0	-0.15
CC(C)(C)c1ccc(-c2nc3c(C#N)c(-c4ccc5c(c4)OCO5)ccn3n2)cc1	-3	1	0.8	24	-1.9
O=S(=O)(c1cccc(S(=O)(=O)N2CCC(Cc3ccccc3)CC2)c1)N1CCOCC1	.	.	.	.	-5.9*
